Data published in PubChem BioAssay (NCI).
About 79,000 compounds went through this panel and 15% of them were active in at least one assay; those are over-represented in the sample as a whole. Rule as the data show it: active = growth inhibition above about 70%; inactive = the rest.

What was measured:
[1] = NCI Yeast Anticancer Drug Screen. Data for the rad52 strain (AID 147);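 also: 0% = growth of vehicle-treated control cultures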; conditions: S. cerevisiae rad52 mutant growth inhibition, stronger effect = higher value
Outline: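 Yeast strain carrying a DNA damage repair alteration was exposed to test compounds. Growth inhibition was measured relative to vehicle-treated controls.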

[2] = NCI Yeast Anticancer Drug Screen. Data for the wt1 strain (AID 149);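 also: 0% = growth of vehicle-treated wt1 cultures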; conditions: S. cerevisiae wt1 strain (SPY 50644) growth inhibition, stronger effect = higher value
Outline: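 Vehicle-normalised growth inhibition; strain wt1; compound exposure.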

[3] = NCI Yeast Anticancer Drug Screen. Data for the rad50EPP+ strain (AID 151);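 also: 0% = growth of vehicle-treated control cultures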; conditions: S. cerevisiae rad50 mutant strain, stronger effect = higher value
Outline: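 Yeast strain carrying rad50 alteration (rad50EPP+) exposed to compounds; growth inhibition measured relative to vehicle-treated controls.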

[4] = NCI Yeast Anticancer Drug Screen. Data for the rad50 strain (AID 155);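 also: 0% = growth of vehicle-only cultures of the same strain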; conditions: S. cerevisiae rad50 strain growth inhibition, stronger effect = higher value
Outline: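 A DNA repair-deficient yeast mutant serves as the test organism; compound-induced growth inhibition is calculated against vehicle-treated cells.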

[5] = NCI Yeast Anticancer Drug Screen. Data for the mec2-1 strain (AID 157); conditions: S. cerevisiae mec2-1 strain, stronger effect = higher value
Outline: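 mec2-1 yeast strain, carrying an alteration in DNA damage repair or cell cycle control, was exposed to compounds; growth inhibition was measured relative to vehicle-treated controls.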

[6] = NCI Yeast Anticancer Drug Screen. Data for the rad14 strain (AID 159);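 also: 0% = growth of vehicle-treated control cultures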; conditions: S. cerevisiae rad14 strain growth inhibition, stronger effect = higher value
Outline: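 Vehicle-treated cultures served as the baseline for growth inhibition of a DNA repair-mutant yeast strain exposed to each compound.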

[7] = NCI Yeast Anticancer Drug Screen. Data for the sgs1 mgt1 strain (AID 161);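 also: 0% = growth of cultures given vehicle only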; conditions: S. cerevisiae sgs1 mgt1 strain, stronger effect = higher value
Outline: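 Growth of a repair-deficient yeast mutant was monitored after compound treatment and expressed as inhibition relative to vehicle-treated cultures.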

[8] = NCI Yeast Anticancer Drug Screen. Data for the CLN2oe strain (AID 163);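 also: 0% = growth of vehicle-only control cultures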; conditions: S. cerevisiae CLN2oe strain, stronger effect = higher value
Outline: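 Yeast cells carrying a defined cell-cycle control alteration were exposed to test compounds. Growth inhibition was scored against vehicle-treated control cultures.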

[9] = NCI Yeast Anticancer Drug Screen. Data for the cln2 rad14 strain (AID 165);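 also: 0% = growth equal to vehicle treated cultures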; conditions: S. cerevisiae cln2 rad14 strain, stronger effect = higher value
Outline: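 Yeast carrying cln2 and rad14 alterations (cell cycle control and DNA damage repair) were exposed to compounds. Growth inhibition was measured against vehicle-treated controls.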

[10] = NCI Yeast Anticancer Drug Screen. Data for the bub3 strain (AID 167); conditions: S. cerevisiae bub3 mutant strain, stronger effect = higher value
Outline: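 Inhibition values come from growth of compound-treated mutant yeast normalised to vehicle-treated controls.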

[11] = NCI Yeast Anticancer Drug Screen. Data for the wt2 strain (AID 169);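 also: 0% = growth of vehicle-treated yeast cultures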; conditions: S. cerevisiae wt2 strain growth inhibition, stronger effect = higher value
Outline: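 Yeast cells were exposed to test compounds, and growth inhibition was measured relative to vehicle-treated controls.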

[12] = NCI Yeast Anticancer Drug Screen. Data for the mlh1 strain (AID 171);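 also: 0% = growth of vehicle-treated control cultures of the same strain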; conditions: S. cerevisiae mlh1 strain growth inhibition, stronger effect = higher value
Outline: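 Yeast carrying a defined genetic alteration in DNA damage repair or cell cycle control were exposed to test compounds. Growth inhibition was measured relative to vehicle-treated controls.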

[13] = NCI Yeast Anticancer Drug Screen. Data for the sgs1 strain (AID 173);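 also: 0% = growth of vehicle-only control cultures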; conditions: S. cerevisiae sgs1 mutant, stronger effect = higher value
Outline: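 Yeast mutant strains carrying defined defects in DNA damage repair or cell cycle control were exposed to test compounds. Growth inhibition was scored against vehicle-treated controls.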

[14] = NCI Yeast Anticancer Drug Screen. Data for the rad18 strain (AID 177); conditions: S. cerevisiae rad18 mutant growth inhibition, stronger effect = higher value
Outline: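 Yeast carrying a defined DNA damage repair alteration were exposed to compounds. Growth inhibition was expressed relative to vehicle-treated controls.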

[15] = at 5.0 µM (retest, dose inferred, filed as 0.5)
[16] = at 50.0 µM (retest, dose inferred, filed as 5.0)

Measured: growth inhibition

c1c(N2CCOCC2)ssc1=[N+]1CCOCC1
inactive: [1]; at 1.2 µM 0% | [1]; at 3.7 µM 0% | [1]; at 11.0 µM -4% | [1]; at 33.0 µM -4% | [1]; at 100.0 µM -2% | [2]; at 1.2 µM -3% | [2]; at 3.7 µM -1% | [2]; at 11.0 µM 0% | [2]; at 33.0 µM 0% | [2]; at 100.0 µM -1% | [3]; at 1.2 µM 1% | [3]; at 3.7 µM 3% | [3]; at 11.0 µM 3% | [3]; at 33.0 µM 3% | [3]; at 100.0 µM 5% | [4]; at 1.2 µM -3% | [4]; at 3.7 µM -2% | [4]; [15] 4% | [4]; at 11.0 µM -5% | [4]; at 33.0 µM -3% | [4]; [16] 1% | [4]; at 50.0 µM 54.5% | [4]; at 100.0 µM -2% | [5]; at 1.2 µM 0% | [5]; at 3.7 µM -2% | [5]; [15] 0% | [5]; at 11.0 µM -1% | [5]; at 33.0 µM -1% | [5]; [16] 3% | [5]; at 50.0 µM 51.1% | [5]; at 100.0 µM 1% | [6]; at 1.2 µM -1% | [6]; at 3.7 µM 0% | [6]; at 11.0 µM 3% | [6]; at 33.0 µM 1% | [6]; at 100.0 µM -2% | [7]; [15] 4% | [7]; [16] 2% | [7]; at 50.0 µM 69.1% | [8]; at 1.2 µM 0% | [8]; at 3.7 µM 4% | [8]; at 11.0 µM 3% | [8]; at 33.0 µM 2% | [8]; at 100.0 µM 0% | [9]; [15] -1% | [9]; [16] 7% | [9]; at 50.0 µM 20.7% | [10]; at 1.2 µM 0% | [10]; at 3.7 µM 0% | [10]; [15] -1% | [10]; at 11.0 µM 1% | [10]; at 33.0 µM -2% | [10]; [16] 6% | [10]; at 50.0 µM 51.5% | [10]; at 100.0 µM -2% | [11]; at 1.2 µM 0% | [11]; at 3.7 µM -1% | [11]; at 11.0 µM 0% | [11]; at 33.0 µM 0% | [11]; at 100.0 µM 1% | [12]; at 1.2 µM -1% | [12]; at 3.7 µM 0% | [12]; at 11.0 µM 0% | [12]; at 33.0 µM 0% | [12]; at 100.0 µM -5% | [13]; at 1.2 µM 0% | [13]; at 3.7 µM 1% | [13]; at 11.0 µM 3% | [13]; at 33.0 µM 2% | [13]; at 100.0 µM -3% | [14]; at 1.2 µM -1% | [14]; at 3.7 µM -2% | [14]; at 11.0 µM -1% | [14]; at 33.0 µM -1% | [14]; at 100.0 µM -2%
